In the library only some 11% were active in any assay of this set; here they are far more common.
3T3 cytotox: Cytotoxic Profiling in NIH 3T3 Cell Line of Diverse Libraries Using Quantitative High-Throughput Screening | AID 1345082, 2018 | NIH 3T3 viability, CellTiter-Glo ATP luminescence, 48-72 h | actives 4.3% (n = 94,000) | Potency, µM (top dose mostly 96.7 µM), without a hit: at the highest dose activity change, negative = cytotoxicity, most hits filed as inhibitors; also: nearly all actives have a fitted effect of over 55% in size
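Cytotoxicity was measured by CellTiter-Glo ATP luminescence after 48 or 72 h compound exposure at 37 °C. Mouse NIH 3T3 fibroblasts were seeded at 400 cells/well and dosed by 23 nL pin transfer.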
Luciferase inh: Firefly luciferase inhibition profiling of diverse chemical library using quantitative high-throughput screening | Luciferin 4-monooxygenase (Photinus pyralis), P08659 | purified P. pyralis luciferase, luminescence, biochemical | Potency, µM (doses to about 115 µM), usual class: inhibitors | actives 2.5% (n = 76,000) | AID 1347043, 2019; also: nearly all actives have a fitted effect of over 65% in size
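Luminescence read by CCD imager after adding enzyme (10nM final) to wells holding compound, titrated in qHTS. Substrates 10uM each D-luciferin and ATP; buffer 50mM Tris acetate pH 7.5, 10mM Mg acetate, Tween-20, BSA.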
hNpr1 antagonist: Natriuretic polypeptide receptor (hNpr1) antagonism - Primary qHTS; Atrial natriuretic peptide receptor 1 (Homo sapiens), P16066; HEK293 hNpr1 GloSensor cGMP, ANP-stimulated luminescence; Potency, µM (doses to about 46.3 µM), without a hit: at the highest dose activity change, negative = inhibition, usual class: inhibitors; actives 1.6% (n = 76,000); calls by dose curve; also: nearly all actives have a fitted effect of over 60% in size
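Compound pre-incubated 30 min at room temperature on GloSensor-loaded HEK293 cells stably carrying hNpr1 and the pGS-40F cGMP biosensor. Stimulation uses hNppA at 0.1 nM final; luminescence is taken at baseline and 20 min post-agonist.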
HEK293 tox: Cytotoxic Profiling in HEK 293 Cell Line of Diverse Libraries Using Quantitative High-Throughput Screening. HEK 293 viability, ATP luminescence (CellTiter-Glo), 48-72 h. Potency, µM (titrated, usually from 115 µM), for inactives: top-dose activity change, negative = cytotoxicity, most hits filed as inhibitors. actives 6.6% (n = 94,000). AID 1345083, 2018; also: nearly all actives have a fitted effect of over 60% in size
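Cytotoxicity was scored by loss of ATP-coupled luminescence (CellTiter-Glo) in HEK 293 cells. Compound treatment ran 48 or 72 hr at 37 degree Celsius, 5% CO2, 95% humidity.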
* = called active by the depositor; i = inactive; ? = inconclusive; · = not tested or not shown; [ ] = remark or other dose. Unless noted, calls follow the shape of the dose curve; as a rule, active = well fitted curve in the direction sought with a large enough effect; inconclusive = small, poorly fitted or top-dose-only effect, or another doubt; inactive = no such curve, though single readings can be large; an effect the other way counts as inactive or inconclusive. % is scaled to controls: 0 for no effect and ±100 for the full control effect; potency is read from the fitted curve at half-maximal effect.

SMILES	3T3 cytotox	Luciferase inh	hNpr1 antagonist	HEK293 tox
CC(=O)c1cccc(NC(=O)NC[C@H]2C[C@@H]3CCN2C[C@@H]3c2cc(-c3cccs3)nc(C)n2)c1	32µM*	i	-2%	22µM*
COc1cc2c(cc1OCc1ccncc1)NC(=O)C21CCN(Cc2ccccc2O)CC1	?	i	-23%	45µM*
CCOC(=O)[C@H]1CN(C(=O)NC2CCCC2)[C@]2(C)C(=O)N(C)c3ccccc3[C@H]12	-27%[46.1 µM]	·	·	?
COc1cc2c(cc1OCc1ccccc1)NC(=O)C21CCN(Cc2ccccn2)CC1	89µM*	i	5%[70.6 µM]	79µM*
O=C([C@H]1CN2CCC1C[C@@H]2Cn1cc(COc2ccccc2)nn1)N1CCOCC1 (some centres not stated)	-4%[174 µM]	i	5%[70.6 µM]	-6%[172 µM]
CC(=O)c1ccc(NC(=O)NC[C@H]2C[C@@H]3CCN2C[C@@H]3c2cc(-c3cccs3)nc(C)n2)cc1	?	i	-2%	89µM*
COc1cc2c(cc1OCC1CC1)NC(=O)C21CCN(Cc2nccs2)CC1	?	i	-12%[70.6 µM]	?
Cc1nc(-c2ccc(N(C)C)cc2)cc([C@H]2CN3CC[C@H]2C[C@@H]3CNC(=O)N2CCOCC2)n1	?	i	0%	?
O=C1Nc2ccccc2C12CCN(CC1CC1)CC2	1%[174 µM]	·	·	-6%[230 µM]
COc1cc2c(cc1-c1cccnc1OC)NC(=O)C21CCN(C(C)=O)CC1	?	i	-7%[70.6 µM]	-31%[172 µM]
COc1ccc(-c2cc([C@H]3CN4CC[C@H]3C[C@@H]4CNS(=O)(=O)c3cccs3)n(C)n2)cc1OC	?	i	0%	?
O=C(O)C1=NOC2CN(Cc3cncs3)CC12 (configuration not stated)	i	·	·	4%[172 µM]
CN1CCN(C(=O)Cc2c[nH]c3ncc(-c4ccc(CO)cc4)cc23)CC1	25µM*	i	0%[70.6 µM]	?
CC(C)CCN(C1CCNCC1)C1CCOCC1	-3%	i	2%	-15%
C=C[C@H]1CN2CC[C@H]1C[C@@H]2CNC(=O)COc1ccccc1	-10%[174 µM]	i	0%[70.6 µM]	-13%[172 µM]
CCOC(=O)[C@H]1CN(C(=O)Nc2ccc3c(c2)OCO3)[C@]2(C)C(=O)N(CC3CC3)c3ccccc3[C@H]12	?	·	·	35µM*
COc1ccccc1CNC(=O)[C@H]1CN2CCC1C[C@@H]2Cn1cc(C(C)(C)O)nn1 (some centres not stated)	-19%[174 µM]	i	3%[70.6 µM]	1%[172 µM]
Cc1ncc2c(n1)C[C@@H]1CC[C@H]2N1C(=O)Nc1ccc2c(c1)OCCO2	4%	32µM*	5%	i
COCCNC(=O)[C@H]1CN2CC[C@H]1C[C@@H]2Cn1cc(CC2CCCCC2)nn1	-12%[174 µM]	i	0%[70.6 µM]	-7%[172 µM]
O=S(=O)(NC[C@H]1C[C@@H]2CCN1C[C@@H]2CN1CCCC1)c1ccc(Cl)cc1	79µM*	i	-1%[70.6 µM]	?
COc1ccc2c(c1)C1(CCN(C(=O)C(C)(C)C)C1)C(=O)N2C (configuration not stated)	-12%	i	-7%	?
COc1cc2c(cc1Oc1ccccc1)NC(=O)C21CCN(Cc2nccn2C)CC1	?	i	1%[70.6 µM]	100µM*
COc1ccc(-c2cc([C@H]3CN4CC[C@H]3C[C@@H]4CNC(=O)NCc3ccccc3)n(C)n2)cc1	?	i	-3%	?
COc1cc2c(cc1OCc1ccccc1)NC(=O)C21CCN(CC2CC2)CC1	32µM*	?	-1%[70.6 µM]	40µM*
Cc1nc(-c2ccc(C(F)(F)F)cc2)cc([C@H]2CN3CC[C@H]2C[C@@H]3CNC(=O)C2CC2)n1	?	i	3%	?
SMILES	3T3 cytotox	Luciferase inh	hNpr1 antagonist	HEK293 tox
COc1cc2c(cc1OCc1ccncc1)NC(=O)C21CCN(CC2CC2)CC1	100µM*	i	6%[70.6 µM]	-23%[172 µM]
Cn1nc(-c2ccc3ccccc3c2)cc1[C@H]1CN2CC[C@H]1C[C@@H]2CNC(=O)NCc1ccccc1	18µM*	i	-12%	?
CC(=O)c1ccc(NC(=O)NC[C@H]2C[C@@H]3CCN2C[C@@H]3CN(C)Cc2ccccc2)cc1	89µM*	i	1%[70.6 µM]	100µM*
Cn1cc(CN2CCN(C(=O)Cc3ccsc3)CC2)ccc1=O	i	i	0%	-3%
O=C1Nc2ccccc2C12CCN(Cc1cccnc1)C2 (configuration not stated)	-19%[138 µM]	i	0%[70.6 µM]	-17%[172 µM]
CN(Cc1ccccc1)C[C@H]1CN2CC[C@H]1C[C@@H]2CNC(=O)c1ccccc1	?	i	1%[70.6 µM]	?
O=C(Nc1ccc2n(c1=O)C[C@H]1C[C@@H]2CN(CC2CCCCC2)C1)C1CCCCC1	?	i	-22%[70.6 µM]	56µM*
COc1cc2c(cc1Oc1cccc(N(C)C)c1)NC(=O)C21CCN(Cc2nccn2C)CC1	-18%	i	-23%	?
COc1cc2c(cc1OCC1CC1)NC(=O)C21CCN(C(=O)c2cccc(C#N)c2)CC1	?	i	0%[70.6 µM]	79µM*
COc1cc2c(cc1Oc1cccc(N(C)C)c1)NC(=O)C21CCN(c2ncccn2)CC1	?	i	?	?
O=S(=O)(NC[C@H]1C[C@@H]2CCN1C[C@@H]2CN1CCc2ccccc21)c1ccccc1	56µM*	i	-14%[70.6 µM]	56µM*
COc1cccc(-c2cnc3[nH]cc(CC(=O)N4CCN(C)CC4)c3c2)c1	?	20µM*	-19%[70.6 µM]	?
O=c1c(-c2cccs2)ccc2n1C[C@H]1C[C@@H]2CN(Cc2cc3ccccc3o2)C1	?	i	-20%[70.6 µM]	89µM*
COc1ccc(-c2cc([C@H]3CN4CC[C@H]3C[C@@H]4CNS(=O)(=O)c3ccc(Cl)cc3)n(C)n2)cc1OC	?	i	-5%	28µM*
O=C(Nc1ccc2n(c1=O)C[C@H]1C[C@@H]2CN(C(=O)c2ccccc2)C1)NC1CCCCC1	-19%[174 µM]	?	1%[70.6 µM]	-2%[172 µM]
CCOC(=O)[C@H]1CN(C(=O)NCc2ccccc2)[C@]2(C)C(=O)N(CC(=O)N(C)C)c3ccccc3[C@H]12	?	·	·	i
O=C(c1ccc(F)cc1)N1C[C@@H]2C[C@H](C1)c1c(/C=C/c3ccc(Cl)cc3)ccc(=O)n1C2	?	i	-19%	?
C=C[C@H]1CN2CC[C@H]1C[C@@H]2CNS(=O)(=O)c1ccc2ccccc2c1	?	i	1%[70.6 µM]	112µM*
CC(=O)c1ccc(NC(=O)NC[C@H]2C[C@@H]3CCN2C[C@@H]3c2cc(-c3ccco3)nc(C)n2)cc1	?	i	6%	79µM*
COCCOCC(=O)N1[C@H]2CC[C@@H]1c1cnc(-c3ccc(F)cc3)nc1C2	?	i	-10%	-15%
Cc1noc(C)c1S(=O)(=O)N1[C@H]2CC[C@@H]1c1cnc(-c3ccc(F)cc3)nc1C2	?	i	?	45µM*
COc1ncccc1-c1cnc2[nH]cc(CC(=O)N3CCN(C)CC3)c2c1	?	i	3%[70.6 µM]	-25%[172 µM]
